Reference: PubChem BioAssay (Tox21)
Several values for one entry are separate records, joined by “and”; a condition that tells them apart may be missing. Equal entries are not always repeated. Results filed as inconclusive are left out. More than one record can exist for a structure, and the calls need not agree. Activity calls are given as the source filed them. Unless noted, the call rests on the fitted dose curve; in most records, active means well fitted curve in the direction sought with a large enough effect in the repeat runs; inconclusive means weak or mixed curves; inactive means no such curve, though single readings can be large; an effect the other way counts as inactive or inconclusive.

How the values were obtained:
[1] = molecular target: Thyrotropin receptor (Homo sapiens) (UniProt P16473); test: qHTS assay to identify small molecule agonists of the thyroid stimulating hormone receptor (TSHR) signaling pathway (AID 1224843; calls by dose curve; further: nearly all actives have a fitted effect of over 45% in size)
Summary of the method: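 A cell-based cAMP HTRF format was run in TSHR-transfected HEK293 cells, 800 per well. Treatment: 30 min, room temperature. Detection: 1 h with labelled cAMP and anti-cAMP cryptate. Concentration-response over 15 points, three replicates.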

[2] = qHTS assay to identify small molecule agonists of the hypoxia (HIF-1) signaling pathway - cell viability counter screen (AID 1224844; calls by dose curve; further: nearly all actives have a fitted effect of over 50% in size; further: potency means the concentration at half of the fitted maximal effect)
Summary of the method: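 Same wells as the HIF-1 reporter screen; ME-180 cells carrying HRE-bla, 17 hr treatment at 37C; CellTiter-Glo luminescence read after 30 min at room temperature.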

[3] = qHTS assay to identify small molecule agonists of the hypoxia (HIF-1) signaling pathway (AID 1224846; active means well fitted activation curve with a large enough effect in the signal ratio in the repeat runs, not every such curve was filed as active; the % refers to the signal ratio)
Summary of the method: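 In ME-180 cells bearing an HRE-bla construct, 17 h treatment with DMSO-dissolved compounds at 37C was followed by CCF4-AM loading to quantify reporter induction.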

[4] = qHTS assay to identify small molecule agonists of H2AX - cell viability counter screen (AID 1224847; calls by dose curve;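 further: wild-type CHO-K1 cells; top concentration of the series differs between compounds; nearly all actives have a fitted effect of over 30% in size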)
Summary of the method: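 Counter-screen for viability: CellTiter-Glo ATP luminescence read after 3 h compound treatment (15-point titration, 0.76% DMSO final) of CHO-K1 cells at 37C, with 30 min room-temperature reagent incubation.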

[5] = qHTS assay to identify small molecule antagonists of the estrogen related receptor (ERR) signaling pathway from Tox21 library (AID 1224848); further: nearly all actives have a fitted effect of over 50% in size; further: potency means the concentration at half of the fitted maximal effect
Summary of the method: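 ERR cell line, 2,000 cells/well. 6 h settle, then compound (DMSO) added; 18 h at 37 C; ONE-Glo luminescence after 30 min RT.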

[6] = qHTS assay to identify small molecule agonists of the estrogen related receptor (ERR) signaling pathway from Tox21 library (AID 1224849; calls by dose curve; further: nearly all actives have a fitted effect of over 15% in size); details: ERR reporter cell line, ONE-Glo luciferase, 18 h
Summary of the method: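 Reporter cells (ERR, NTP source) treated with Tox21 10K compounds 18 h, 37 C. Readout: ONE-Glo luminescence, 30 min RT.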

[7] = qHTS RealTime-Glo MT Cell Viability Assay in HepG2 cells - 24 hour (AID 1224867); further: nearly all actives have a fitted effect of over 50% in size
Summary of the method: (§1)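 Real-time, nonlytic viability: 600 HepG2 cells/well mixed with NanoLuc enzyme plus prosubstrate; 5 h settle, compound (DMSO) added by pintool; luminescence monitored over 40 h at 37 C.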

[8] = qHTS RealTime-Glo MT Cell Viability Assay in HEK293 cells - 32 hour (AID 1224868); further: top concentration of the series differs between compounds; nearly all actives have a fitted effect of over 50% in size
Summary of the method: (§2)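 Cells + reagent dispensed (600 cells/well, HEK293) → 5 h at 37 C/5% CO2 → 23 nL compound in DMSO pinned → 40 h at 37 C → luminescence read at 0, 8, 16, 24, 32, 40 h.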

[9] = A CellTox Green Cytotoxicity Assay to monitor cytotoxicity in HEK293 cells - 0 hour (AID 1224869); further: nearly all actives have a fitted effect of over 50% in size
Summary of the method: (§3)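 Homogeneous no-lysis format: HEK293 cell suspension mixed with CellTox Green reagent, seeded, incubated 5 h at 37 C/5% CO2, then dosed by pintool with compound in DMSO.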

[10] = qHTS RealTime-Glo MT Cell Viability Assay in HepG2 cells - 40 hour (AID 1224870); further: nearly all actives have a fitted effect of over 50% in size
Summary of the method: (§4)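 Real-time viability: cells seeded at 600 per well together with NanoLuc and cell-permeant prosubstrate, compounds added after 5 h incubation. Luminescence tracked at 0, 8, 16, 24, 32 and 40 h of exposure.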

[11] = A CellTox Green Cytotoxicity Assay to monitor cytotoxicity in HEK293 cells - 40 hour (AID 1224871); further: nearly all actives have a fitted effect of over 45% in size; further: potency means the concentration at half of the fitted maximal effect
Summary of the method: as §3

[12] = qHTS RealTime-Glo MT Cell Viability Assay in HEK293 cells - 16 hour (AID 1224872)
Summary of the method: as §2

[13] = qHTS RealTime-Glo MT Cell Viability Assay in HepG2 cells - 8 hour (AID 1224873); further: nearly all actives have a fitted effect of over 55% in size
Summary of the method: as §4

[14] = qHTS RealTime-Glo MT Cell Viability Assay in HEK293 cells - 40 hour (AID 1224874); details: RealTime-Glo luminescence; max response: stronger effect = lower value; further: nearly all actives have a fitted effect of over 50% in size
Summary of the method: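 Measured as luminescence from the same continuously cultured HEK293 wells at successive time points (0, 8, 16, 24, 32, 40 h) after compound addition. Reagent present from seeding; dosing at 5 h; incubation 37 C.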

[15] = A CellTox Green Cytotoxicity Assay to monitor cytotoxicity in HEK293 cells - 24 hour (AID 1224875); further: nearly all actives have a fitted effect of over 45% in size
Summary of the method: as §3

[16] = A CellTox Green Cytotoxicity Assay to monitor cytotoxicity in HepG2 cells - 16 hour (AID 1224876); further: nearly all actives have a fitted effect of over 45% in size
Summary of the method: (§5)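 Fluorescent DNA-binding dye, 600 HepG2 cells/well, 5 h preincubation then compound in DMSO; same plates read at 0–40 h, 37 C.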

[17] = qHTS RealTime-Glo MT Cell Viability Assay in HepG2 cells - 32 hour (AID 1224877); further: nearly all actives have a fitted effect of over 55% in size
Summary of the method: as §1

[18] = A CellTox Green Cytotoxicity Assay to monitor cytotoxicity in HepG2 cells - 24 hour (AID 1224878); further: nearly all actives have a fitted effect of over 45% in size
Summary of the method: as §5

[19] = A CellTox Green Cytotoxicity Assay to monitor cytotoxicity in HepG2 cells - 40 hour (AID 1224879); further: nearly all actives have a fitted effect of over 40% in size; further: potency means the concentration at half of the fitted maximal effect
Summary of the method: as §5

[20] = qHTS assay to identify small molecule agonists of H2AX (AID 1224845; active means well fitted activation curve with a large enough effect in the signal ratio in the repeat runs, not every such curve was filed as active; the % refers to the signal ratio)
Summary of the method: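 Phospho-H2AX Ser139 measured by HTRF (ex 320 nm; em 665 and 620 nm) after 24 hr antibody incubation. Compounds, 15 concentrations, 0.76% DMSO, were applied to CHO-K1 cells for 3hr at 37C before lysis.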
On the % scale 0 is the no-effect control and ±100 the full control effect.

Sequence of Thyrotropin receptor (Homo sapiens) (P16473 whole entry, looked up): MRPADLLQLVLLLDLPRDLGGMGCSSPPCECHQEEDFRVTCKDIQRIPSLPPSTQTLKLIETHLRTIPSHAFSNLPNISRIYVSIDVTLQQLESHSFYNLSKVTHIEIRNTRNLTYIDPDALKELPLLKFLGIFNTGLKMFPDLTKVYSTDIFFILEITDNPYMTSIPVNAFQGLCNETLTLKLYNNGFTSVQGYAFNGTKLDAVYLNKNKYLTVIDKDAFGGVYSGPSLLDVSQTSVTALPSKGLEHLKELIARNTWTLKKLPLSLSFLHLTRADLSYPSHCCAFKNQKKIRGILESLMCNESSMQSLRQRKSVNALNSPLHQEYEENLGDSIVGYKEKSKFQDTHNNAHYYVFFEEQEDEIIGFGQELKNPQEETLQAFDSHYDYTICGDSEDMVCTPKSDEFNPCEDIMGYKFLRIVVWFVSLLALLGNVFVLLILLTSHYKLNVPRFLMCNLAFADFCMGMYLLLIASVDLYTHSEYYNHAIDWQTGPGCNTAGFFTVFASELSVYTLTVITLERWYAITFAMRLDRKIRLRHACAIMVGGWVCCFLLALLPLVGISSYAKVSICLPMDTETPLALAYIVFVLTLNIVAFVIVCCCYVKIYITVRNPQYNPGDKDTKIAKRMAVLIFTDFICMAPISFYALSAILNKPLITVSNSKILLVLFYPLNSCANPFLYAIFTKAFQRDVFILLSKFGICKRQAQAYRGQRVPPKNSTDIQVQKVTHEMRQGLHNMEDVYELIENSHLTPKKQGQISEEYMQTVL

CS(=O)(=O)OCCCCOS(C)(=O)=O
inactive: Potency [1] | Potency [2] | outcome [3] | Potency [4] | Potency [5] | activity change, positive = activation ([6]; at 42.5 µM (top of the series)) -0.0445% | activity change, positive = activation ([6]; at 92.4 µM (top of the series)) -6.97% and 6.13% | Potency [7] | Potency [8] | Potency [9] | Potency [10] | Potency [11] | Potency [12] | Potency [13] | max response [14] 2.47% and 13.2% and 7.82% | Potency [15] | Potency [16] | Potency [17] | Potency [18] | Potency [19]

Cc1ncc([N+](=O)[O-])n1CCO
inactive: Potency [1] | Potency [2] | Potency [20] | Potency [4] | Potency [5] | activity change, positive = activation ([6]; at 42.5 µM (top of the series)) 4.15% | activity change, positive = activation ([6]; at 92.4 µM (top of the series)) 5.04% and 2.17% | Potency [7] | Potency [8] | Potency [9] | Potency [10] | Potency [11] | Potency [12] | Potency [13] | max response [14] 2.44% and 13.2% and 5.09% | Potency [15] | Potency [16] | Potency [17] | Potency [18] | Potency [19]

CC12CCC(CC1)C(C)(C)O2
inactive: Potency [1] | Potency [2] | Potency [20] | outcome [3] | Potency [4] | Potency [7] | Potency [8] | Potency [9] | Potency [10] | Potency [11] | Potency [12] | Potency [13] | max response [14] -1.4% and 0.858% and 5.76% | Potency [15] | Potency [16] | Potency [17] | Potency [18] | Potency [19]

CN(N=O)C(=O)N[C@@H]1[C@@H](O)[C@H](O)[C@@H](CO)O[C@@H]1O
inactive: Potency [1] | Potency [2] | Potency [20] | outcome [3] | Potency [4] | Potency [7] | Potency [8] | Potency [9] | Potency [10] | Potency [11] | Potency [12] | Potency [13] | max response [14] 1.13% and 4.9% and 1.17% | Potency [15] | Potency [16] | Potency [17] | Potency [18] | Potency [19]

CC(=O)Nc1c(I)c(NC(C)=O)c(I)c(C(=O)O)c1I
inactive: Potency [1] | Potency [2] | Potency [20] | Potency [4] | Potency [7] | Potency [8] | Potency [9] | Potency [10] | Potency [11] | Potency [12] | Potency [13] | max response [14] 8.14% and 7% and 2.59% | Potency [15] | Potency [16] | Potency [17] | Potency [18] | Potency [19]

Cc1cccc(C)c1
inactive: Potency [1] | Potency [2] | outcome [3] | Potency [4] | Potency [5] | activity change, positive = activation ([6]; at 92.4 µM (top of the series)) -11.8% and 5.13% | Potency [7] | Potency [8] | Potency [9] | Potency [10] | Potency [11] | Potency [12] | Potency [13] | max response [14] -11.1% and -3.52% and 0.116% | Potency [15] | Potency [16] | Potency [17] | Potency [18] | Potency [19]

O=c1[nH]cc(F)c(=O)[nH]1
50.8 µM (active) and inactive: Potency [11]
45.3 µM (active) and inactive: Potency [19]
10.1 µM (active) and inactive: Potency [2]
inactive: Potency [1] | Potency [20] | Potency [4] | Potency [7] | Potency [8] | Potency [9] | Potency [10] | Potency [12] | Potency [13] | max response [14] -1.84% and 1.38% | Potency [15] | Potency [16] | Potency [17] | Potency [18]

COc1ccc2c(c1)c(CC(=O)O)c(C)n2C(=O)c1ccc(Cl)cc1
30.8 µM (active) and inactive: Potency [5]
inactive: Potency [1] | Potency [2] | outcome [3] | Potency [4] | activity change, positive = activation ([6]; at 42.5 µM (top of the series)) -11.8% | activity change, positive = activation ([6]; at 92.4 µM (top of the series)) -34.2% and -25.5% | Potency [7] | Potency [8] | Potency [9] | Potency [10] | Potency [11] | Potency [12] | Potency [13] | max response [14] -7.62% and 0.0637% | Potency [15] | Potency [16] | Potency [17] | Potency [18] | Potency [19]

CN(C)C(=O)Nc1ccc(Cl)c(Cl)c1
inactive: Potency [1] | Potency [2] | Potency [20] | outcome [3] | Potency [4] | Potency [5] | activity change, positive = activation ([6]; at 42.5 µM (top of the series)) -0.767% | activity change, positive = activation ([6]; at 92.4 µM (top of the series)) -14.1% and -8.37% | Potency [7] | Potency [8] | Potency [9] | Potency [10] | Potency [11] | Potency [12] | Potency [13] | max response [14] -20.7% | Potency [15] | Potency [16] | Potency [17] | Potency [18] | Potency [19]
